Experiment [1] can be described thus: qHTS assay to identify small molecule antagonists of the thyroid receptor (TR) signaling pathway - cell viability counter screen (AID 743064). Further: nearly all actives have a fitted effect of over 50% in size. Further: potency means the concentration at half of the fitted maximal effect. A digest of the protocol:
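Plate GH3.TRE-Luc cells; incubate 4 h at 37 °C; add compound, then T3 to 1 nM final; incubate 23.5 h; add CellTiter-Fluor; incubate 30 min at 37 °C, 5% CO2; read fluorescence.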
On the technique in general: Quantitative high-throughput screening tests each substance at several concentrations.

Experiment [2] can be described thus: qHTS assay to identify small molecule antagonists of the thyroid receptor (TR) signaling pathway (AID 743065). Further: nearly all actives have a fitted effect of over 55% in size. Further: potency means the concentration at half of the fitted maximal effect. Put shortly:
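GH3.TRE-Luc rat pituitary cells carrying two TR response elements driving luciferase were plated for 4 h, given compound plus 1 nM T3 (final), and incubated 23.5 h at 37 C. ONE-Glo luminescence measured reporter inhibition; CellTiter-Fluor fluorescence tracked cytotoxicity.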

Experiment [3] concerns thyroid hormone receptor (rat, GH3 cells). Nature of the experiment: qHTS assay to identify small molecule agonists of the thyroid receptor (TR) signaling pathway (AID 743066; calls by dose curve; further: potency means the concentration at half of the fitted maximal effect).
Experiment [4] is described as follows: qHTS assay to identify small molecule antagonists of the estrogen receptor alpha (ER-alpha) signaling pathway - cell viability counter screen (AID 743074; calls by dose curve; further: nearly all actives have a fitted effect of over 45% in size; further: potency means the concentration at half of the fitted maximal effect).
Experiment [5] is described as follows: qHTS assay to identify small molecule antagonists of the estrogen receptor alpha (ER-alpha) signaling pathway using the BG1 cell line - cell viability counter screen (AID 743081).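 Further: compound given together with 17beta-estradiol as the ER stimulus; nearly all actives have a fitted effect of over 45% in size.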 Further: potency means the concentration at half of the fitted maximal effect.
Another experiment addresses Aromatase (Homo sapiens) (UniProt P11511). Nature of the experiment: qHTS assay to identify aromatase inhibitors (AID 743083). Further: nearly all actives have a fitted effect of over 55% in size. Further: potency means the concentration at half of the fitted maximal effect.
Experiment [6] in a line: qHTS assay to identify aromatase inhibitors - cell viability counter screen (AID 743084).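 Further: cells stimulated with testosterone during compound exposure; nearly all actives have a fitted effect of over 55% in size.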 Further: potency means the concentration at half of the fitted maximal effect.
In experiment [7] the target is Aryl hydrocarbon receptor (Homo sapiens) (UniProt P35869). Nature of the experiment: qHTS assay to identify small molecule that activate the aryl hydrocarbon receptor (AhR) signaling pathway (AID 743085).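 Further: HG2L7.5c1 human HepG2 liver cells with stably integrated DRE-driven firefly reporter; series mostly up to about 70 µM; nearly all actives have a fitted effect of over 15% in size.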 Put shortly: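 Steps: seed HepG2-AhR-luc cells; allow 5 h at 37C; pin-transfer test compound or vehicle; incubate 24 h at 37C; add viability dye (30 min, 37C) and read fluorescence; add luciferase substrate (30 min, RT) and read luminescence.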

A short description of experiment [8]: qHTS assay to identify small molecule that activate the aryl hydrocarbon receptor (AhR) signaling pathway - cell viability counter screen (AID 743086). Further: nearly all actives have a fitted effect of over 45% in size. Further: potency means the concentration at half of the fitted maximal effect. A digest of the protocol:
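HepG2-AhR-luc (HG2L7.5c1) cells, 4000/well, were preincubated 5 h at 37C, exposed to compound in qHTS format for 24 hr at 37C, then given CellTiter-Fluor for 30 min; viability was read as fluorescence in the reporter wells.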

In experiment [9] the target is Peroxisome proliferator-activated receptor gamma (Homo sapiens) (UniProt P37231). The experiment is described as follows: qHTS assay to identify small molecule agonists of the peroxisome proliferator-activated receptor gamma (PPARg) signaling pathway (AID 743094; active means well fitted activation curve with a large enough effect in the signal ratio in the repeat runs, not every such curve was filed as active; the % refers to the signal ratio). Put shortly: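 Fluorescence-based beta-lactamase readout in HEK293H PPARg UAS-bla cells after 17 h compound exposure (37C) and 1 h B/G FRET substrate incubation at room temperature.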

Experiment [10] addresses Estrogen receptor (Homo sapiens) (UniProt P03372). The experiment is described as follows: qHTS assay to identify small molecule agonists of the estrogen receptor alpha (ER-alpha) signaling pathway using the BG1 cell line (AID 743079). Further: nearly all actives have a fitted effect of over 20% in size.
Experiment [11] is described as follows: qHTS assay to identify small molecule antagonists of the estrogen receptor alpha (ER-alpha) signaling pathway using the BG1 cell line (AID 743080; calls by dose curve;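 further: BG1 cells stimulated with 17beta-estradiol alongside compound; nearly all actives have a fitted effect of over 25% in size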; further: potency means the concentration at half of the fitted maximal effect). A digest of the protocol: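 Readout is ONE-Glo luminescence, taken 30 min at room temperature after reagent addition, preceded by a CellTiter-Fluor viability read; BG1-Luc-4E2 cells had received compound and 17beta-estradiol for 21.5 h at 37 C.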

A short description of experiment [12]: qHTS assay for small molecule agonists of the antioxidant response element (ARE) signaling pathway - cell viability counter screen (AID 743203; calls by dose curve; further: nearly all actives have a fitted effect of over 55% in size; further: potency means the concentration at half of the fitted maximal effect). Put shortly:
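Parallel cytotoxicity read-out for the ARE-bla screen: HepG2 reporter cells, 16 hrs with compounds, then CellTiter-Glo luminescence.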

The nature of experiment [13]: qHTS assay to identify small molecule antagonists of the peroxisome proliferator-activated receptor gamma (PPARg) signaling pathway - cell viability counter screen (AID 743194). A digest of the protocol: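 PPARg-UAS-bla HEK293H cells were plated, rested 5 h at 37 C, then treated with compounds plus rosiglitazone (50 nM final) for 17 h at 37 C; viability was then read by CellTiter-Glo luminescence after 30 min at room temperature.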

A short description of experiment [14]: qHTS assay for small molecule activators of the heat shock response signaling pathway - cell viability counter screen (AID 743209). Further: potency means the concentration at half of the fitted maximal effect; nearly all actives have a fitted effect of over 50% in size. Put shortly:
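To flag cytotoxic compounds, HSE-bla HeLa cells plated at 1500 cells/well were dosed for 5 h at 37 C, followed by the reporter FRET read and then CellTiter-Glo, with luminescence recorded 30 min after reagent addition.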

The target of experiment [15] is Estrogen receptor (Homo sapiens) (UniProt P03372). Nature of the experiment: qHTS assay to identify small molecule antagonists of the estrogen receptor alpha (ER-alpha) signaling pathway (AID 743069; active means well fitted curve in the direction sought with a large enough effect in the signal ratio in the repeat runs, not every such curve was filed as active; the % refers to the signal ratio; further: potency means the concentration at half of the fitted maximal effect). Put shortly:
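Screening used a UAS-driven beta-lactamase reporter integrated into HEK293 cells expressing ER-alpha, stimulated with 17beta-estradiol alongside test compounds over 18 hr at 37C; signal came from LiveBLAzer B/G FRET fluorescence.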

For experiment [16] the target is unchanged. The experiment is described as follows: qHTS assay to identify small molecule agonists of the estrogen receptor alpha (ER-alpha) signaling pathway (AID 743075; calls by dose curve).

Where “and” joins values, the source holds several entries; their conditions need not be identical. Equal entries are not always repeated. Records with an inconclusive call do not appear. A structure can be active in one record and inactive in another. Calls of active or inactive are those of the source. Unless noted, the call rests on the fitted dose curve; in most records, active means well fitted curve in the direction sought with a large enough effect in the repeat runs; inconclusive means weak or mixed curves; inactive means no such curve, though single readings can be large; an effect the other way counts as inactive or inconclusive.

Aryl hydrocarbon receptor (Homo sapiens), sequence (P35869 whole entry, looked up): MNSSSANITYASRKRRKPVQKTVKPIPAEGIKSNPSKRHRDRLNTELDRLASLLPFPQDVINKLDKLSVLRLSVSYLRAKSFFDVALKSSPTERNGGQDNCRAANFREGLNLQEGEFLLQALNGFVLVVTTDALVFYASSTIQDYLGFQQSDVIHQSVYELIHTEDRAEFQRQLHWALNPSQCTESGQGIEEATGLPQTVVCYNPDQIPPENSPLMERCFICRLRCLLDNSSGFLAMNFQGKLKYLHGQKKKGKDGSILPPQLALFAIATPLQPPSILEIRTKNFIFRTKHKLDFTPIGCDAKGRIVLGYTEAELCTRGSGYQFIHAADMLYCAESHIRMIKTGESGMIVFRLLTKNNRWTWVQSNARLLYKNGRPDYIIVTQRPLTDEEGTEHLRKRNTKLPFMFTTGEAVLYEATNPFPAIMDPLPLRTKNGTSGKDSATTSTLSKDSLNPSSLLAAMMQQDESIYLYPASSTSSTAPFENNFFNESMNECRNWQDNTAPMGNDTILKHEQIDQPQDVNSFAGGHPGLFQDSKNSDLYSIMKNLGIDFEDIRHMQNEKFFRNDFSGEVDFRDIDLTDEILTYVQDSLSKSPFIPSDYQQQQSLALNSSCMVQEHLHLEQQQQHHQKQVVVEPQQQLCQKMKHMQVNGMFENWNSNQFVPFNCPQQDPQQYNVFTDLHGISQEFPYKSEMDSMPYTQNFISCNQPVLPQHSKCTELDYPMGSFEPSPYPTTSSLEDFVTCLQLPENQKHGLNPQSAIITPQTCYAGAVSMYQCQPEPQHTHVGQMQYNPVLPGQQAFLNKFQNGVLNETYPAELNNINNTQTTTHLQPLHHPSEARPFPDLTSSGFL
Estrogen receptor (Homo sapiens), sequence (P03372 whole entry, looked up): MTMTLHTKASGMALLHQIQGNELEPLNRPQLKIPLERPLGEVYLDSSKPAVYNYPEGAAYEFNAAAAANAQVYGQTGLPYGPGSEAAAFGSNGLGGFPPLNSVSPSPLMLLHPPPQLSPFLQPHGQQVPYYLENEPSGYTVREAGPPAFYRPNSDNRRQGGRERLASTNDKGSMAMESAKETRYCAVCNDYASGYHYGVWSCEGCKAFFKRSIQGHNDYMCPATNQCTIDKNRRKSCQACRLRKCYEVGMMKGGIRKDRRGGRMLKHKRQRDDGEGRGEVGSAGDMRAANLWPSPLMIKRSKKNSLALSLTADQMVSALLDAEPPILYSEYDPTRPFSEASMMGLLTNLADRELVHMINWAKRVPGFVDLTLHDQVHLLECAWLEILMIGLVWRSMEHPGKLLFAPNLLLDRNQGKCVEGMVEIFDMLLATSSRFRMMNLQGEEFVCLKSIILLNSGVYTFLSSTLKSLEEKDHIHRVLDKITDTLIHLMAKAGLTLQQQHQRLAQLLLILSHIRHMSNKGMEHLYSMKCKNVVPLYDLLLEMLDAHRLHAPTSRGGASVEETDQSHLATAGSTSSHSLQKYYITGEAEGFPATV
Peroxisome proliferator-activated receptor gamma (Homo sapiens), sequence (P37231 whole entry, looked up): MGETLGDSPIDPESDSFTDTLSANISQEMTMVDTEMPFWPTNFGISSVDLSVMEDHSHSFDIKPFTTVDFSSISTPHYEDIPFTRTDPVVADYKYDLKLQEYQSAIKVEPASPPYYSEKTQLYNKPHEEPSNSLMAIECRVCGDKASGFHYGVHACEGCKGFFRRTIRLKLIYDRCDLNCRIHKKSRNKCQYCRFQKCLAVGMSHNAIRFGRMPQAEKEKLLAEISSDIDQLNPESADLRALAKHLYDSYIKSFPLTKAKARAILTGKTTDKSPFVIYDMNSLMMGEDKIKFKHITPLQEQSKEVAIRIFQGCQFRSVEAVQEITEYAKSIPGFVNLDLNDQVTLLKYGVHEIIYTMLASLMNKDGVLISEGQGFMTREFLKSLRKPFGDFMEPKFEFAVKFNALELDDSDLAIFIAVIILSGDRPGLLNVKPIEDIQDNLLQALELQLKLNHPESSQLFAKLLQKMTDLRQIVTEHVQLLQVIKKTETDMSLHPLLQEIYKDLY
Aromatase (Homo sapiens), sequence (P11511 whole entry, looked up): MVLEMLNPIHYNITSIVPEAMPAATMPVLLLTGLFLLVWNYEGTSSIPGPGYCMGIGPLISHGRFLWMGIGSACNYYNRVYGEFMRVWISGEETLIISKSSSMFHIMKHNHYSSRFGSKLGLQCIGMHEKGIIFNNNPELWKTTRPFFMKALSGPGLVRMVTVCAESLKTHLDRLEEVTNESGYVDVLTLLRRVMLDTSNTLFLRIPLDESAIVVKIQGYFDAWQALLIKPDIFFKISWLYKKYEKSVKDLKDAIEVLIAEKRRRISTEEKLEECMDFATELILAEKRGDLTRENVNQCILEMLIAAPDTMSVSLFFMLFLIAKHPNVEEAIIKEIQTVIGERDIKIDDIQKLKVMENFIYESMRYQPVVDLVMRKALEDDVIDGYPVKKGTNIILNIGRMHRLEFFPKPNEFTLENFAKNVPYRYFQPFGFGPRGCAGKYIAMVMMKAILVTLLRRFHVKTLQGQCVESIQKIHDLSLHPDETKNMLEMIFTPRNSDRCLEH

Regarding `CC1CCCCN1CCCOC(=O)c1ccccc1` (centres undefined), the Potency result (in experiment [1]; in experiment [2]; in experiment [3]; in [4]; in [5]; with Aromatase (Homo sapiens)) was “inactive” in each case. The Potency result in experiment [6], in experiment [7] and in experiment [8] was “inactive” in each case.
Turning to `CCN1CCCC1CNC(=O)c1cc(S(=O)(=O)CC)ccc1OC` (centres undefined), the Potency entry (in experiment [1]; in experiment [2]; in experiment [3]; in experiment [4]; in experiment [5]; with Aromatase (Homo sapiens)) was “inactive” throughout. Also, the Potency entry in [6], in [7], in experiment [8] and in experiment [9] was “inactive” in each case.
As to `O=C1OC(O)C(C(Cl)Cl)=C1Cl` (centres undefined), the Potency is 31.6 µM (active) in experiment [1] and 22.4 µM (active) in experiment [2]. In addition, the Potency result in experiment [3], in [4], in experiment [10], in experiment [11], in [5] and in [7] was “inactive” each time. Further, the Potency result in [12] was “inactive”.
`C[C@@H]1C(=O)NC2=Nc3cccc(Cl)c3CN21`: the Potency entry (in [1]; in experiment [2]; in experiment [3]; in experiment [4]; in experiment [5]; in the experiment with Aromatase (Homo sapiens)) was “inactive” throughout. Besides, the Potency result in [6], in experiment [8] and in experiment [9] was “inactive” throughout.
With `O=c1[nH]c(=O)n([C@H]2C[C@H](O)[C@@H](CO)O2)cc1/C=C/Br`, the Potency result (in experiment [1]; in experiment [2]; in experiment [3]; in [4]; in experiment [5]; with Aromatase (Homo sapiens)) was “inactive” throughout. Also, the Potency result in experiment [6], in experiment [7], in experiment [8] and in [9] was “inactive” throughout.
As to `NC(=S)NS(=O)(=O)c1ccc(N)cc1`, the Potency entry (in experiment [1]; in [2]; in experiment [3]; in experiment [4]; with Aromatase (Homo sapiens); in experiment [6]) was “inactive” each time. For the same compound, the Potency entry in experiment [7], in experiment [8] and in [9] was “inactive” each time.
With `c1ccc(-n2cnnn2)cc1`, the Potency entry (in experiment [1]; in experiment [2]; in [3]; in [4]; in experiment [5]; in the experiment with Aromatase (Homo sapiens)) was “inactive” in each case. Moreover, the Potency entry in experiment [6], in experiment [8] and in experiment [9] was “inactive” throughout.
Take `CCCCCN=C(N)N/N=C/c1c[nH]c2ccc(OC)cc12`: the Potency result (in experiment [1]; in [2]; in [3]; in [4]; in experiment [5]; in the experiment with Aromatase (Homo sapiens)) was “inactive” in each case. Further, the Potency result in experiment [6] and in experiment [8] was “inactive” throughout. The figures for the Potency in experiment [13], in [12] and in experiment [14] were 13.3 µM (active), 10.6 µM (active) and 29.8 µM (active), respectively.
For the compound `CSCC[C@H](NC(=O)[C@H](Cc1ccc(OS(=O)(=O)O)cc1)NC(=O)[C@@H](N)CC(=O)O)C(=O)NCC(=O)N[C@@H](Cc1c[nH]c2ccccc12)C(=O)N[C@@H](CCSC)C(=O)N[C@@H](CC(=O)O)C(=O)N[C@@H](Cc1ccccc1)C(N)=O`, the Potency result (in experiment [1]; in [2]; in experiment [4]; in experiment [5]; with Aromatase (Homo sapiens); in experiment [6]) was “inactive” throughout. Moreover, in experiment [9], the Potency entry was “inactive”. The Potency entry in experiment [3] is “inactive and 11.9 µM (active)”.
In the case of `CCCCCCCCOC(=O)c1cc(O)c(O)c(O)c1`, the Potency in experiment [1] is 2.17 µM (active); in [2], 1.93 µM (active); in experiment [15] it was 61.6 µM [cytotoxic] (active); in the experiment with Aromatase (Homo sapiens), 34.4 µM (active); in experiment [6], 54.5 µM (active); in [13] it was 34.7 µM (active). Further, the Potency in [12] was 54.5 µM (active).
`CN(C[C@@H](CC[N+]12CCC(C3CCCCC3)(CC1)CC2)c1ccc(Cl)c(Cl)c1)C(=O)c1cc(C(F)(F)F)cc(C(F)(F)F)c1`: the Potency is 21.7 µM (active) in [1]; 27.3 µM (active) in [2]; 49 µM (active) in experiment [4]; 61.1 µM (active) with Aromatase (Homo sapiens); 61.1 µM (active) in [6]; 54.5 µM (active) in experiment [8]. Besides, the Potency was 54.9 µM (active) in experiment [13], 30.6 µM (active) in experiment [12] and 24.5 µM (active) in experiment [14]. In experiment [7], the Potency entry is “inactive”.
Turning to `CN1CCN(CCCN2c3ccccc3Sc3ccc(C(F)(F)F)cc32)CC1`, the Potency in experiment [1] is 10.6 µM (active); in experiment [2], 9.44 µM (active); with Aromatase (Homo sapiens), 26.6 µM (active); in experiment [6], 29.8 µM (active); in experiment [13], 29.8 µM (active); in [12] it was 15 µM (active). Besides, the Potency in [14] was 29.8 µM (active). The Potency entry in experiment [3] and in experiment [5] was “inactive” in each case.
For the compound `CNCCC=C1c2ccccc2CCc2ccccc21`, the Potency is 11.9 µM (active) in [1] and 10.6 µM (active) in experiment [2]. Further, the Potency entry in experiment [16], in [10], in experiment [11], in experiment [5], in experiment [6] and in [7] was “inactive” in each case.
Take `C[C@]12O[C@H](C[C@]1(O)CO)n1c3ccccc3c3c4c(c5c6ccccc6n2c5c31)CNC4=O`: the Potency is 0.188 µM (active) in experiment [1]; 0.188 µM (active) in experiment [2]; 21.3 µM (active) in experiment [4]; 21.1 µM (active) in experiment [5]; 2.11 µM (active) with Aromatase (Homo sapiens); 23.7 µM (active) in [6]. Further, in experiment [8], the Potency is 18.8 µM (active).
Consider `CC/C=C\C/C=C\C/C=C\C/C=C\C/C=C\C/C=C\CCC(=O)O`, for which the Potency entry in [1], in [3], in experiment [15], in experiment [4], in [16] and in experiment [10] was “inactive” in each case. Also, the Potency result (in [11]; in experiment [5]; with Aromatase (Homo sapiens); in experiment [6]; in experiment [7]; in experiment [8]) was “inactive” each time. Moreover, the Potency entry in experiment [9] was “inactive”.
On to `CC(C)COC(=O)OCN1C(=O)CN(CCN2CC(=O)N(COC(=O)OCC(C)C)C(=O)C2)CC1=O`, for which the Potency result in experiment [1], in experiment [3], in experiment [15], in [4], in experiment [16] and in experiment [10] was “inactive” throughout. In addition, the Potency entry (in experiment [11]; in experiment [5]; with Aromatase (Homo sapiens); in [6]; in experiment [7]; in [8]) was “inactive” each time. Further, the Potency entry in experiment [9] is “inactive”.
As for `N#Cc1nc(Cl)c(Cl)c(Cl)c1Cl`, the Potency in [1] is 2.43 µM (active); in experiment [2], 1.72 µM (active); with Aromatase (Homo sapiens), 4.86 µM (active); in [6], 7.7 µM (active); in experiment [13], 4.36 µM (active); in [12], 6.11 µM (active). In addition, the Potency in experiment [14] is 2.19 µM (active). Also, the Potency entry in experiment [5] and in experiment [7] was “inactive” throughout.
In the case of `CCCCCCCC[N+](C)(C)CCCCCCCC`, the Potency in experiment [1] was 21.1 µM (active); in [2], 11.9 µM (active) and 13.3 µM (active); in [11], 29.8 µM (active); in the experiment with Aromatase (Homo sapiens), 29.8 µM (active) and 26.6 µM (active). For the same compound, the Potency result in experiment [16], in experiment [5], in experiment [7], in experiment [8] and in experiment [9] was “inactive” each time.

The values above are taken from PubChem BioAssay (Tox21).
